The campaign covered roughly 360,000 compounds. About 3,500 (0.97%) were called active. This excerpt belongs to a sample that is enriched for actives. Values without a mark were called inactive.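 The calls were made as follows: active = activation above a per-plate cutoff, the mean activation of sample wells on that plate plus 3 SD (cut at about 8% in these data); inactive = the rest.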
biological target: Melanocortin receptor 4 (Homo sapiens) (UniProt P32245); assay: activators of MC4R beta-arrestin recruitment – cell-based, luminescence, agonist arm of biased-ligand search, primary screen (AID 540308); details: U2OS MC4R beta-arrestin complementation, at 8.9 µM, active compounds read high, percent of melanotan II response, DMSO zero
Sequence (P32245 whole entry, looked up): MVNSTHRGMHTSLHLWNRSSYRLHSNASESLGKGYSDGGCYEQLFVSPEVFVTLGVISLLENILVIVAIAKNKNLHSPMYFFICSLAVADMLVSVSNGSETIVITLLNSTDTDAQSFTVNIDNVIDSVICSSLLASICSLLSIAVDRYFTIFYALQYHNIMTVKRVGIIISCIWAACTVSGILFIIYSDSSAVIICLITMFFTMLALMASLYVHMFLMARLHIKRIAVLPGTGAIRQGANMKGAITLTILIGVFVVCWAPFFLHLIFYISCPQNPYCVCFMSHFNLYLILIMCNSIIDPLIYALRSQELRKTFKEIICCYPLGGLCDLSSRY

Structure (SMILES) | activation
COc1ccc(C(=O)N2CCCCC2c2cc(C(=O)Nc3ccc(F)c(Cl)c3)no2)cc1 (stereo not given) | 2.26%
O=C(Cn1cnc2c(nnn2-c2ccccc2)c1=O)N1CCC(Cc2ccccc2)CC1 | 11.7% (active)
O=C(CCCOc1ccccc1)NCc1ccco1 | -0.5%
CC1(C(=O)NS(=O)(=O)c2cccc(F)c2)CCN1C(=O)Cc1ccc(Cl)cc1Cl (stereo not given) | -2.74%
CCSc1nnc(-c2cc3c(s2)-c2ccccc2CC3)o1 | -0.34%
CC(=O)Nc1cncc(-c2ccccc2CO)n1 | -1.61%
O=CNc1cc(-c2ccc(C(=O)N3CCOCC3)cc2)cn2c(-c3ccc(F)cc3)cnc12 | 0.33%
O=C(CCc1ccccc1Cl)Nc1ccc(S(=O)(=O)Nc2nccs2)cc1 | -1.67%
CCNC(=O)C1(C)CCCN(C(=O)c2ccc3ccccc3n2)C1 (stereo not given) | -0.3%
Cc1ccccc1N/N=C/c1ccc(N2CCOCC2)cc1 | -1.27%
COc1cccc(-n2c(SCC(=O)NC3CCCCC3)nc3n[nH]c(C)c3c2=N)c1 | -1.4%
CC(=O)c1cccc(-c2cnc3c(NC=O)cc(-c4ccccc4Oc4ccccc4)cn23)c1 | 3.06%
COCCCNC(=O)c1cccc2c(-c3ccc(O)c(OC)c3)coc12 | 0.52%
Cc1ccccc1-c1csc(C(O)c2cccc(Cl)c2)n1 (stereo not given) | -1.62%
Oc1c(Cl)cc(Cl)c(Cl)c1Cc1c(O)c(Cl)cc(Cl)c1Cl | 9.22% (active)
CNC(=S)N/N=C/c1ccc(OCc2ccccc2)c(Br)c1 | 8.56% (active)
COC(=O)c1sccc1NN1C(=O)c2ccccc2C1=O | 1.29%
CSc1ccc(CN2CCC2(C)C(=O)NCc2ccccc2Br)cc1 (stereo not given) | 0.53%
N#C/C(=C(/O)COC(=O)COc1ccc(Cl)cc1)c1nc2ccccc2[nH]1 | 14.5% (active)
CCCNC(=O)C1(C)CCN1C(=O)Cc1ccc(-c2ccccc2)cc1 (stereo not given) | -0.78%

Structure (SMILES) | activation
Cc1ccc(C2(C(F)(F)F)N=C3Sc4cc(C)cc(C)c4N3C(=O)N2)cc1 (stereo not given) | -0.99%
Cc1ccccc1OCC(=O)Nc1nc(C)c(C(=O)N(C)C)s1 | -2.42%
CC(C)Nc1ncnc2c1ncn2[C@H]1CN(Cc2ccncc2)C[C@@H](CO)O1 | 2.39%
CC1(Oc2ccc(Cl)cc2)CCN(Cc2csc3ccccc23)C1 (stereo not given) | 5.74%
Cc1ccc(NS(=O)(=O)c2cc3c(cc2Br)NC(=O)CO3)cc1C | 1.67%
CC(C)C(=O)Nc1c(C(=O)c2ccc(F)cc2)oc2ccccc12 | 1.16%
COC(=O)c1nc2n(n1)C(c1ccc([N+](=O)[O-])cc1)C(C(=O)Nc1ccc(Cl)cc1)=C(C)N2 (stereo not given) | 9.62% (active)
O=C(CCC(=O)Nc1ccccc1)N/N=C/c1ccccc1F | -0.29%
Cc1ccc(C(O)c2ncc(-c3ccccc3F)[nH]2)cc1F (stereo not given) | -0.39%
N#C/C(=C\c1cccnc1)C(=O)Nc1ccc(SC(F)F)cc1 | -1.77%
O=C(Nc1nnc([C@H]2C[C@H](O)[C@@H](CO)O2)s1)c1cccc(Cl)c1 | 0.51%
COc1ccc(CC(N)c2csc(NC(=O)Nc3ccc(C(C)C)cc3)n2)cc1 (stereo not given) | 4.05%
CCc1nc2c(OCc3ccc(C(=O)OC)cc3)cccn2c1N(C)C(=O)C(C)C | 1.62%
Cc1nc(-c2nnc(SCC(=O)Nc3cc(C(F)(F)F)cc(C(F)(F)F)c3)n2C)cs1 | 10.2% (active)
O=C(CN1C(=O)/C(=C\c2ccccc2F)SC1=S)Nc1nc2ccccc2s1 | 0.77%
COC(=O)Cc1ccc(OC2(C)CCN(Cc3ccc4c(c3)OCCO4)C2)cc1 (stereo not given) | -0.74%
COc1cccc(CNC(=O)c2nnn(CC(=O)Nc3cc(Cl)ccc3C)c2N)c1 | 11.7% (active)
COc1cccc(CNC(=O)c2nnn(CC(=O)Nc3cc(C)ccc3C)c2N)c1 | 3.53%
O=C(OC12CC3CC(CC(C3)C1)C2)c1ccc(NCc2cc(O)ccc2O)cc1 | 18.7% (active)
Cc1ccccc1C(=O)N1CCN(c2ccc(NC(=O)c3cccs3)cc2)CC1 | -4.77%

Structure (SMILES) | activation
COc1ccc(CCCNC(=O)C2Cc3c(-c4cccc(C(N)=O)c4)ccnc3O2)cc1 (stereo not given) | -1.12%
Cc1ccccc1CN1C(=O)c2ccccc2Sc2ccc(C(=O)NCCCN3CCOCC3)cc21 | 3.09%
Cc1ccc(C)c(C(O)c2ncc(-c3cccc4ccccc34)[nH]2)c1 (stereo not given) | -2.84%
CNc1cncc(-c2cccc(C(=O)N3CCOCC3)c2)n1 | -2.12%
COc1cccc(CNC(=O)c2cccnc2Sc2ccc(Cl)cc2)c1 | 0.85%
Cc1ccc(OCC(=O)Nc2ccc(NC(=O)c3cccs3)cc2)c(C)c1 | 2.63%
CN1CCC(CN)(N2CCN(c3ccccc3)CC2)CC1 | 0.54%
COC(=O)c1sccc1NC(=O)c1cc(OC)c(OC)c(OC)c1 | 10.6% (active)
Cc1nc(C(F)(F)F)ccc1C(=O)N1CCC1(C)C(=O)NS(=O)(=O)c1ccccc1Cl (stereo not given) | -1.94%
COc1cccc(-c2cnc(C(O)c3ccccc3OC)[nH]2)c1 (stereo not given) | -2.21%
COc1ccc(CC(=O)Nc2c(C(N)=O)oc3ccccc23)cc1 | -1.72%
COc1ccc(CC(N)c2csc(NC(=O)NC(c3ccccc3)c3ccccc3)n2)cc1 (stereo not given) | 13.1% (active)
Cc1ccc(SCC(=O)N2CCN(c3ccc(F)cc3)CC2)cc1 | -0.3%
CCNC(=O)C1(C)CCN(Cc2ccc(C(=O)OCC)o2)C1 (stereo not given) | -1.16%
CC(=O)Oc1ccc(Cn2c(C)c(C(=O)NCc3ccc(C#N)cc3)sc2=O)cc1 | 0.49%
Cc1ccccc1-c1nc(NC(C)C)nc2cc(-c3ccccc3)sc12 | -0.61%
Cc1cc(Cl)ccc1-c1nc(NCCN(C)C)nc2ccsc12 | -0.54%
CCc1nc2c(OCc3ccc(C(F)(F)F)cc3)cccn2c1N(C)C(=O)CC(C)C | -1.6%
NC(N)=Nc1nc(-c2ccccc2)c2cc(Cl)ccc2n1 | 9.69% (active)
Cc1ccc(Nc2nnc(SCC(=O)c3cc4ccccc4o3)s2)cc1C | 11% (active)
